Among the data in PubChem BioAssay (EPA / NIEHS) are outcome and AC50 values, retold here.

For orientation: AC50 means the concentration giving half of the maximal activity seen.

Read-out in assay [1]: C-C motif chemokine 2 (Homo sapiens) (UniProt P13500)
The experiment in a line: BSK_KF3CT_MCP1: BioMAP Diversity Plus: KF3CT Assay for Monocyte Chemoattractant Protein 1 (MCP1/CCL2) Biomarker Activity (AID 2283073). The following applies: primary human keratinocytes with fibroblasts; actives raise or lower the signal. Summed up:
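ELISA readout of MCP-1 after 24 h chemical dosing of a human skin primary co-culture of keratinocytes and foreskin fibroblasts. Activity was fitted in both directions against DMSO.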

Read-out in assay [2]: urokinase plasminogen activator (uPA), PLAU (gene 5328)
The experiment in a line: BSK_KF3CT_uPA: BioMAP Diversity Plus: KF3CT Assay for urokinase plasminogen activator (uPA) Biomarker Activity (AID 2283075). The following applies: primary human keratinocytes with fibroblasts; actives raise or lower the signal. Summed up: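 Primary human keratinocyte/foreskin fibroblast co-culture exposed to chemical; uPA measured by ELISA at 24 h. Bidirectional fit versus DMSO, with parallel SRB total-protein staining for cytotoxicity.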

Read-out in assay [3]: CD40, CD40 (gene 958)
Put plainly: BSK_LPS_CD40: BioMAP Diversity Plus: LPS Assay for CD40 Biomarker Activity (AID 2283076). The following applies: primary human HUVEC with PBMC; actives raise or lower the signal. Summed up:
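Cells were dosed, incubated 24 h, then assayed for CD40 by ELISA. Gain or loss of signal was analysed relative to DMSO controls. The culture paired human umbilical vein endothelium with peripheral blood mononuclear cells.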

Read-out in assay [4]: E-selectin (Homo sapiens) (UniProt P16581)
The experiment in a line: BSK_LPS_Eselectin: BioMAP Diversity Plus: LPS Assay for Eselectin Biomarker Activity (AID 2283077). The following applies: primary human HUVEC with PBMC; actives raise or lower the signal. Put shortly:
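Primary human vascular co-culture (endothelium plus PBMC) was dosed with chemical, then E-selectin quantified by ELISA at 24 h. Endpoint values derive from bidirectional curve fitting relative to DMSO.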

Read-out in assay [5]: Interleukin-8 (IL8), CXCL8 (gene 3576)
Put plainly: BSK_LPS_IL8: BioMAP Diversity Plus: LPS Assay for Interleukin-8 (IL8) Biomarker Activity (AID 2283078). The following applies: primary human HUVEC with PBMC; actives raise or lower the signal. Put shortly:
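Readout is IL-8 by ELISA, taken 24 h after compounds were added to LPS-stimulated endothelial/PBMC co-cultures. Both increases and decreases relative to DMSO control were scored through bidirectional fitting.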

Assay [6] is described as follows: BSK_LPS_SRB: Viability Assessment in the BioMAP Diversity Plus: LPS Assay (AID 2283079).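 Also: total protein by sulforhodamine B absorbance as a cytotoxicity measure; measured one day after compound addition.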 The following applies: primary human HUVEC with PBMC. Summed up: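 Readout is SRB absorbance at 560 nm (0.1% stain, TCA-fixed parallel cultures) as a total-protein cytotoxicity measure. Cells: primary human umbilical vein endothelium plus peripheral blood mononuclear cells, 24 h after chemical exposure; DMSO served as baseline.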

Read-out in assay [7]: Interleukin-1 alpha (IL1a), IL1A (gene 3552)
The experiment in a line: BSK_LPS_IL1a: BioMAP Diversity Plus: LPS Assay for Interleukin-1 alpha (IL1a) Biomarker Activity (AID 2283080). The following applies: primary human HUVEC with PBMC; actives raise or lower the signal. Put shortly:
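ELISA read-out of IL-1 alpha from a human primary vascular co-culture (endothelium plus PBMC) under LPS, sampled 24 hours post-dosing. Activity was fitted in both directions relative to DMSO controls.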

Read-out in assay [8]: Monocyte Chemoattractant Protein-1 (MCP1), CCL2 (gene 6347)
The experiment in a line: BSK_LPS_MCP1: BioMAP Diversity Plus: LPS Assay for Monocyte Chemoattractant Protein-1 (MCP1) Biomarker Activity (AID 2283081).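 As to AC50: secreted MCP-1 protein quantified by ELISA in culture supernatant.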 The following applies: primary human HUVEC with PBMC; actives raise or lower the signal. Summed up:
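Human endothelial–PBMC co-cultures were dosed with chemical, then LPS-driven MCP-1 levels were quantified by ELISA at 24 h. Activity in either direction was fitted versus DMSO negative control.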

Assay [9] can be described thus: BSK_LPS_PGE2: BioMAP Diversity Plus: LPS Assay for Prostaglandin E2 (PGE2) Biomarker Activity (AID 2283082). The following applies: primary human HUVEC with PBMC; actives raise or lower the signal. Summed up: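 HUVEC plus PBMC co-culture stimulated with LPS; secreted PGE2 quantified by ELISA 24 h after chemical dosing. Activity fitted bidirectionally against DMSO as negative control and baseline; parallel SRB total-protein staining served as cytotoxicity check.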

Read-out in assay [10]: Macrophage colony-stimulating factor (MCSF), CSF1 (gene 1435)
The experiment in a line: BSK_LPS_MCSF: BioMAP Diversity Plus: LPS Assay for Macrophage colony-stimulating factor (MCSF) Biomarker Activity (AID 2283083). The following applies: primary human HUVEC with PBMC; actives raise or lower the signal. Summed up: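 ELISA readout of M-CSF after 24 h compound exposure in a human endothelial/PBMC co-culture. Activity, in either direction, is fitted relative to DMSO vehicle.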

Read-out in assay [11]: Tissue Factor, F3 (gene 2152)
The experiment in a line: BSK_LPS_TissueFactor: BioMAP Diversity Plus: LPS Assay for Tissue Factor Biomarker Activity (AID 2283084). The following applies: primary human HUVEC with PBMC; actives raise or lower the signal. Put shortly: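 ELISA signal for cell-surface Tissue Factor (CD142) was read 24 h after compound dosing of an LPS-stimulated human endothelial–PBMC primary co-culture. Gain or loss of signal was scored relative to DMSO.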

Read-out in assay [12]: Tumor necrosis factor (Homo sapiens) (UniProt P01375)
The experiment in a line: BSK_LPS_TNFa: BioMAP Diversity Plus: LPS Assay for Tumour Necrosis Factor alpha (TNFa) Biomarker Activity (AID 2283085). The following applies: primary human HUVEC with PBMC; actives raise or lower the signal. Put shortly: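 Human umbilical vein endothelial cells co-cultured with PBMC were exposed to test chemical and TNFa measured by ELISA 24 h after dosing. Bidirectional curve fitting was done relative to DMSO as negative control and baseline.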

Read-out in assay [13]: Vascular cell adhesion molecule 1 (VCAM1), VCAM1 (gene 7412)
Put plainly: BSK_LPS_VCAM1: BioMAP Diversity Plus: LPS Assay for Vascular cell adhesion molecule 1 (VCAM1) Biomarker Activity (AID 2283086). The following applies: primary human HUVEC with PBMC; actives raise or lower the signal. Summed up: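 Human umbilical vein endothelial cells co-cultured with peripheral blood mononuclear cells under LPS stimulation were exposed to test chemical for 24 h. VCAM-1 levels were then measured by ELISA, with bidirectional curve fitting relative to DMSO as negative control and baseline.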

Read-out in assay [14]: CD38, CD38 (gene 952)
Put plainly: BSK_SAg_CD38: BioMAP Diversity Plus: SAg Assay for CD38 Biomarker Activity (AID 2283087). The following applies: primary human HUVEC with PBMC; actives raise or lower the signal. Put shortly: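 Fluorescence ELISA of cell-surface CD38 served as the read-out, with either increase or decrease fitted against DMSO controls. Cells were a human umbilical vein endothelium plus PBMC co-culture under SEB/TSST-1 stimulation, measured 24 h after dosing.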

Read-out in assay [15]: CD40, CD40 (gene 958)
Put plainly: BSK_SAg_CD40: BioMAP Diversity Plus: SAg Assay for CD40 Biomarker Activity (AID 2283088). The following applies: primary human HUVEC with PBMC; actives raise or lower the signal. Put shortly:
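Compounds were dosed onto a human primary endothelial–PBMC co-culture, and after 24 h CD40 was quantified by ELISA using a fluorescence signal. Activity in either direction was fitted relative to DMSO.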

Read-out in assay [16]: CD69, CD69 (gene 969)
Put plainly: BSK_SAg_CD69: BioMAP Diversity Plus: SAg Assay for CD69 Biomarker Activity (AID 2283089).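 As to AC50: cell surface CD69 protein quantified by ELISA with fluorescence detection.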 The following applies: primary human HUVEC with PBMC; actives raise or lower the signal. Put shortly:
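HUVEC co-cultured with PBMC were dosed with chemical, and CD69 was measured by ELISA with fluorescence read-out 24 h later. Bidirectional curve fitting used DMSO as negative control and activity baseline.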

Read-out in assay [17]: Monocyte Chemoattractant Protein-1 (MCP1), CCL2 (gene 6347)
Put plainly: BSK_SAg_MCP1: BioMAP Diversity Plus: SAg Assay for Monocyte Chemoattractant Protein-1 (MCP1) Biomarker Activity (AID 2283090). The following applies: primary human HUVEC with PBMC; actives raise or lower the signal. Summed up:
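MCP-1 levels in the endothelial–PBMC SAg co-culture were quantified by ELISA at 24 h post-dosing; both increases and decreases versus DMSO scored. Cytotoxicity monitored by SRB total protein in parallel cultures.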

Read-out in assay [18]: E-selectin (Homo sapiens) (UniProt P16581)
The experiment in a line: BSK_SAg_Eselectin: BioMAP Diversity Plus: SAg Assay for Eselectin Biomarker Activity (AID 2283091). The following applies: primary human HUVEC with PBMC; actives raise or lower the signal. Summed up:
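Co-culture: HUVEC + PBMC. Dose compound; 24 h. ELISA for E-selectin. Bidirectional fit vs DMSO.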

Read-out in assay [19]: Monokine induced gamma interferon (MIG), CXCL9 (gene 4283)
Put plainly: BSK_SAg_MIG: BioMAP Diversity Plus: SAg Assay for Monokine induced gamma interferon (MIG) Biomarker Activity (AID 2283092). The following applies: primary human HUVEC with PBMC; actives raise or lower the signal. Summed up:
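HUVEC plus human PBMC co-culture, chemicals dosed and MIG (CXCL9) quantified by ELISA at 24 h. Bidirectional curve fitting against DMSO as negative control and baseline, so both gain and loss of signal count as activity.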

Read-out in assay [20]: Matrix Metallopeptidase 9 (MMP9), MMP9 (gene 4318)
The experiment in a line: BSK_KF3CT_MMP9: BioMAP Diversity Plus: KF3CT Assay for Matrix Metallopeptidase 9 (MMP9) Biomarker Activity (AID 2283074).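 Also: MMP9 protein level quantified by ELISA in the co-culture.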 The following applies: primary human keratinocytes with fibroblasts; actives raise or lower the signal. Put shortly:
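Human keratinocyte and foreskin fibroblast co-culture exposed to chemicals for 24 h; MMP9 biomarker measured by ELISA, bidirectional fitting relative to DMSO; cytotoxicity tracked by SRB total protein staining in parallel cultures.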

Active and inactive are the calls of the source. The calls were made as follows: active = hit-call score of the fitted dose curve at least 0.9, where 1 is the maximum; inactive = score below 0.9.

Chain of E-selectin (Homo sapiens) (P16581 whole entry, looked up): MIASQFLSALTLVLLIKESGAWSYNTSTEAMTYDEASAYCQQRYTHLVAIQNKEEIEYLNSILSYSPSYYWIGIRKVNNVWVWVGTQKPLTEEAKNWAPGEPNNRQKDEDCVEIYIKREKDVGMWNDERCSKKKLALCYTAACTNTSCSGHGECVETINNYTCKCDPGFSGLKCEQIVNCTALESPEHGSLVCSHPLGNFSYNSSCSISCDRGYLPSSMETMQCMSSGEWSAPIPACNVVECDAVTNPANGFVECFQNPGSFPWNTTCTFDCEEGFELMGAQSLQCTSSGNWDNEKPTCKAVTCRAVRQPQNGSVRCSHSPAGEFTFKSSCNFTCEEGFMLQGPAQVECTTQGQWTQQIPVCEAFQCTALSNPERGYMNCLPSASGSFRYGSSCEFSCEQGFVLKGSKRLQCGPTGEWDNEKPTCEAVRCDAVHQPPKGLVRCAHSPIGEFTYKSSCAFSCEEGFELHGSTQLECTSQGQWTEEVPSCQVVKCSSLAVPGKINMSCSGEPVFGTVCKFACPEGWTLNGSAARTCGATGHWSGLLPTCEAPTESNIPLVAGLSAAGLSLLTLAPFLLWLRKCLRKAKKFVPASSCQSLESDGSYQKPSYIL
Chain of Tumor necrosis factor (Homo sapiens) (P01375 whole entry, looked up): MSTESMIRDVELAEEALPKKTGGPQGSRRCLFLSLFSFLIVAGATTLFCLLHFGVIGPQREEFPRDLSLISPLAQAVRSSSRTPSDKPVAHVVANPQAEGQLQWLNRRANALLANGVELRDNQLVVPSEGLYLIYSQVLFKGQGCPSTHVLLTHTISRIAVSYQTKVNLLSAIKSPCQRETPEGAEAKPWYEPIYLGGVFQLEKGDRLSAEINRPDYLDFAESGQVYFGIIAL

Consider `CC(C)=CC1C(C(=O)OCc2cccc(Oc3ccccc3)c2)C1(C)C` (stereo not drawn), for which the outcome in assay [1], in [2], in assay [3], in [4], in assay [5] and in assay [6] was inactive. In addition, the result in assay [7], in assay [8], in assay [9], in assay [10], in assay [11] and in [12] was inactive. Besides, the outcome in assay [13], in assay [14], in assay [15], in [16], in assay [17] and in assay [19] was inactive. In assay [18], the concentration at half-maximal activity (AC50) was 6.45 µM (active).

Turning to `CC(C)N(C(=O)CCl)c1ccccc1`, the concentration at half-maximal activity (AC50) in assay [1] is 11.1 µM (active); in [2] it was 33.3 µM (active); in [3], 13.9 µM (active); in assay [4] it was 25.4 µM (active); in assay [5], 20 µM (active); in [6], 20 µM (active). The AC50 in assay [7] was 5.56 µM (active); in assay [8], 27.3 µM (active); in assay [10], 20 µM (active); in assay [12] it was 26 µM (active); in [13], 18 µM (active); in assay [14], 20 µM (active). Moreover, the concentration at half-maximal activity (AC50) in assay [15] was 27.5 µM (active); in assay [16], 20 µM (active); in assay [17], 27.9 µM (active); in [18], 20 µM (active); in [19] it was 31.1 µM (active). Further, the outcome in assay [9] and in assay [11] was inactive.

Take `Cc1ccc(OP(=O)(Oc2ccc(C)cc2C)Oc2ccc(C)cc2C)c(C)c1`: the outcome in [1], in assay [4], in assay [5], in [6], in assay [9] and in [11] was inactive. The result in assay [13], in assay [14], in assay [18] and in assay [19] was inactive. Besides, the AC50 was 8.84 µM (active) in assay [20]; 20 µM (active) in [2]; 6.48 µM (active) in assay [3]; 5.81 µM (active) in assay [7]; 20 µM (active) in assay [8]; 10.7 µM (active) in [10]. Also, the AC50 in assay [12] was 34.1 µM (active); in assay [15], 20 µM (active); in [16], 20 µM (active); in assay [17] it was 5.89 µM (active).
